In PubChem BioAssay (EPA / NIEHS):
Where “and” joins values, the source holds several entries; their conditions need not be identical. Equal values may be shown once. Some structures have more than one record in an assay (separate samples or runs), and their calls can disagree. Calls of active or inactive are those of the source. How the source made its calls: active means hit-call score of the fitted dose curve at least 0.9, where 1 is the maximum; inactive means score below 0.9.

Assays:
Conditions in all cases: mRNA level, 48 h; actives raise or lower the signal
[1] = read-out: Hypoxia-inducible factor 1-alpha (Homo sapiens) (UniProt Q16665); assay: LTEA_HepaRG_HIF1A: Life Technologies and Expression Analysis (LTEA) Assay for Hypoxia-inducible factor 1 (HIF1A) Trancription factor using HepaRG (AID 2283503)
Procedure, shortened: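 Differentiated HepaRG cells in serum-free induction medium exposed 48 h, in duplicate, to 8-point half-log series from 100 uM in 0.5% DMSO. HIF1A mRNA measured by TaqMan qRT-PCR, normalized to ACTB/GAPDH/POLR2A, fitted bidirectionally versus DMSO.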

[2] = read-out: 3-Hydroxy-3-Methylglutaryl-CoA Synthase 2 (HMGCS2), HMGCS2 (gene 3158); assay: LTEA_HepaRG_HMGCS2: Life Technologies and Expression Analysis (LTEA) Assay for 3-Hydroxy-3-Methylglutaryl-CoA Synthase 2 (HMGCS2) using HepaRG (AID 2283504)
Procedure, shortened: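 HepaRG, plated 48 h then switched to serum-free induction media; cmpd 8-pt, max 100 uM, 1/2-log, 0.5% DMSO, n=2, 48 h. HMGCS2 mRNA by Fluidigm TaqMan qRT-PCR, ACTB/GAPDH/POLR2A norm; bidirectional fit vs DMSO.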

[3] = read-out: HGF (gene 3082); assay: LTEA_HepaRG_HGF: Life Technologies and Expression Analysis (LTEA) Assay for Hepatocyte Growth Facto (HGF) using HepaRG (AID 2283505)
Procedure, shortened: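 Read-out is HGF transcript level by qRT-PCR, normalized to three housekeeping genes, fitted bidirectionally against 0.5% DMSO vehicle. Human HepaRG cells received test chemicals for 48 h at up to 100 uM.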

[4] = read-out: Insulin Like Growth Factor 1 (IGF1), IGF1 (gene 3479); assay: LTEA_HepaRG_IGF1: Life Technologies and Expression Analysis (LTEA) Assay for Insulin Like Growth Factor 1 (IGF1) using HepaRG (AID 2283506)
Procedure, shortened: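 HepaRG, plated 48 h, then switched to serum-free induction media; test chemical 8-pt half-log from 100 uM (0.5% DMSO), duplicate, 48 h. Lysis in RLT, TaqMan qRT-PCR, norm. ACTB/GAPDH/POLR2A. Bidirectional fit vs DMSO.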

[5] = read-out: Intercellular Adhesion Molecule 1 (ICAM1), ICAM1 (gene 3383); assay: LTEA_HepaRG_ICAM1: Life Technologies and Expression Analysis (LTEA) Assay for Intercellular Adhesion Molecule 1 (ICAM1) using HepaRG (AID 2283507)
Procedure, shortened: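 Readout is qRT-PCR mRNA level, normalized to three housekeeping genes and fitted bidirectionally against 0.5% DMSO vehicle. Human HepaRG cultures received compound for 48 h, top concentration 100 uM with half-log dilutions.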

[6] = read-out: Insulin-like growth factor-binding protein 1 (IGFBP1), IGFBP1 (gene 3484); assay: LTEA_HepaRG_IGFBP1: Life Technologies and Expression Analysis (LTEA) Assay for Insulin-like growth factor-binding protein 1 (IGFBP1) using HepaRG (AID 2283508)
Procedure, shortened: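 Thawed HepaRG cells are plated for 48 h, switched to serum-free induction medium, then dosed in duplicate for another 48 h (100 uM top, half-log steps). Lysates in RLT go to qRT-PCR, and gain or loss of signal is fitted relative to vehicle.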

[7] = read-out: Interleukin 6 (IL6), IL6 (gene 3569); assay: LTEA_HepaRG_IL6: Life Technologies and Expression Analysis (LTEA) Assay for Interleukin 6 (IL6) using HepaRG (AID 2283509)
Procedure, shortened: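 Differentiated human HepaRG cells, plated 48 h then switched to serum-free induction medium, were exposed in duplicate for 48 h to eight half-log concentrations up to 100 uM in 0.5% DMSO. IL6 mRNA measured by qRT-PCR, normalized to ACTB/GAPDH/POLR2A.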

[8] = read-out: Interleukin 6 Receptor (IL6R), IL6R (gene 3570); assay: LTEA_HepaRG_IL6R: Life Technologies and Expression Analysis (LTEA) Assay for Interleukin 6 Receptor (IL6R) using HepaRG (AID 2283510);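 on AC50: TaqMan qRT-PCR signal normalized to ACTB GAPDH and POLR2A housekeeping genes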
Procedure, shortened: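 Readout is IL6R transcript level by TaqMan qRT-PCR, normalized to three housekeeping genes and fitted bidirectionally against 0.5% DMSO controls. Human HepaRG cells received chemicals for 48 h in serum-free induction medium, highest concentration 100 uM.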

[9] = read-out: Potassium channel subfamily K member 1 (KCNK1), KCNK1 (gene 3775); assay: LTEA_HepaRG_KCNK1: Life Technologies and Expression Analysis (LTEA) Assay for Potassium channel subfamily K member 1 (KCNK1) using HepaRG (AID 2283511)
Procedure, shortened: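 Differentiated human HepaRG cells in serum-free induction medium were exposed in duplicate for 48 h to 8 half-log concentrations up to 100 uM in 0.5% DMSO. KCNK1 mRNA was measured by TaqMan qRT-PCR, normalized to ACTB, GAPDH and POLR2A, and fitted bidirectionally versus DMSO.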

[10] = read-out: Keratin 19 (KRT19), KRT19 (gene 3880); assay: LTEA_HepaRG_KRT19: Life Technologies and Expression Analysis (LTEA) Assay for Keratin 19 (KRT19) using HepaRG (AID 2283512)
Procedure, shortened: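 KRT19 transcript levels, measured by Fluidigm qRT-PCR against three housekeeping genes, are fitted for gain or loss of signal relative to DMSO. Human HepaRG cells receive test chemicals (top 100 uM, half-log steps, 0.5% DMSO) for 48 hours.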

[11] = read-out: JUN Transcription Factor, JUN (gene 3725); assay: LTEA_HepaRG_JUN: Life Technologies and Expression Analysis (LTEA) Assay for JUN Transcription Factor using HepaRG (AID 2283513)
Procedure, shortened: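 Cells plated 48 h, medium switched to serum-free induction medium, then dosed 48 h (100 uM top, half-log dilutions, 0.5% DMSO). RNA isolated; JUN measured by qRT-PCR against three housekeeping genes; gain or loss fitted relative to DMSO.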

[12] = read-out: Lipase C (LIPC), LIPC (gene 3990); assay: LTEA_HepaRG_LIPC: Life Technologies and Expression Analysis (LTEA) Assay for Lipase C (LIPC) using HepaRG (AID 2283514)
Procedure, shortened: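 Differentiated human HepaRG cells in serum-free induction medium were exposed in duplicate for 48 h to eight concentrations (top 100 uM, half-log steps, 0.5% DMSO). LIPC mRNA was quantified by TaqMan qRT-PCR, normalized to ACTB, GAPDH and POLR2A, with bidirectional fitting versus DMSO.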

[13] = read-out: Lipoprotein lipase (LPL), LPL (gene 4023); assay: LTEA_HepaRG_LPL: Life Technologies and Expression Analysis (LTEA) Assay for Lipoprotein lipase (LPL) using HepaRG (AID 2283515)
Procedure, shortened: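 Differentiated human HepaRG cells in serum-free induction medium were exposed in duplicate for 48 h to eight half-log concentrations (top 100 uM) in 0.5% DMSO. LPL mRNA was quantified by TaqMan qRT-PCR, normalized to ACTB, GAPDH and POLR2A.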

[14] = read-out: MicroRNA 122 (MIR122), gene 406906; assay: LTEA_HepaRG_MIR122: Life Technologies and Expression Analysis (LTEA) Assay for MicroRNA 122 (MIR122) using HepaRG (AID 2283516); further: the transcript read is the microRNA miR-122
Procedure, shortened: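 HepaRG plated 48 h, switched to serum-free induction medium, then treated in duplicate for 48 h (100 uM top, half-log steps, 0.5% DMSO vehicle). RNA isolated, qRT-PCR performed, concentration-response fitted both directions relative to DMSO.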

[15] = read-out: matrix metalloproteinase-10 (MMP10), MMP10 (gene 4319); assay: LTEA_HepaRG_MMP10: Life Technologies and Expression Analysis (LTEA) Assay for matrix metalloproteinase-10 (MMP10) using HepaRG (AID 2283517)
Procedure, shortened: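 HepaRG, collagen I, ~100,000 cells/well; serum-free induction medium; 48 h exposure, duplicate, 8-pt half-log to 100 uM, 0.5% DMSO. Readout: TaqMan qRT-PCR, normalized to ACTB/GAPDH/POLR2A; bidirectional fit vs DMSO.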

[16] = read-out: MYC, MYC (gene 4609); assay: LTEA_HepaRG_MYC: Life Technologies and Expression Analysis (LTEA) Assay for MYC using HepaRG (AID 2283518)
Procedure, shortened: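 HepaRG, ~100,000 cells/well, collagen I; 48 h plating; serum-free induction medium; 48 h dosing, duplicate, 100 uM top, half-log, 0.5% DMSO; total RNA → qRT-PCR MYC; gain/loss fit vs DMSO.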

[17] = read-out: matrix metalloproteinase-3 (MMP3), MMP3 (gene 4314); assay: LTEA_HepaRG_MMP3: Life Technologies and Expression Analysis (LTEA) Assay for matrix metalloproteinase-3 (MMP3) using HepaRG (AID 2283519)
Procedure, shortened: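 Differentiated human HepaRG cells, plated 48 h on collagen I, were exposed in duplicate for 48 h in serum-free induction medium to eight half-log concentrations up to 100 uM in 0.5% DMSO. MMP3 mRNA was quantified by TaqMan qRT-PCR, normalised to ACTB, GAPDH and POLR2A.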

[18] = read-out: Paternally Expressed 10 (PEG10), PEG10 (gene 23089); assay: LTEA_HepaRG_PEG10: Life Technologies and Expression Analysis (LTEA) Assay for Paternally Expressed 10 (PEG10) using HepaRG (AID 2283520)
Procedure, shortened: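 HepaRG, 48 h post-plating → serum-free induction medium → 48 h chemical exposure (duplicate, 8-pt, max 100 uM, half-log, 0.5% DMSO) → lysis in RLT → TaqMan qRT-PCR for PEG10, ACTB/GAPDH/POLR2A normalisation.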

[19] = read-out: Nuclear factor NF-kappa-B p105 subunit (Homo sapiens) (UniProt P19838); assay: LTEA_HepaRG_NFKB1: Life Technologies and Expression Analysis (LTEA) Assay for Nuclear Factor Kappa B Subunit 1 (NFKB1) using HepaRG (AID 2283521)
Procedure, shortened: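 NFKB1 transcript was measured by TaqMan qRT-PCR on Fluidigm arrays, normalised to three housekeeping genes and fitted in both directions against 0.5% DMSO. HepaRG cells were dosed in duplicate for 48 h in serum-free induction medium, eight half-log steps from 100 uM.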

[20] = read-out: Protein phosphatase 2A (PPP2R4), PTPA (gene 5524); assay: LTEA_HepaRG_PPP2R4: Life Technologies and Expression Analysis (LTEA) Assay for Protein phosphatase 2A (PPP2R4) using HepaRG (AID 2283522)
Procedure, shortened: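 Readout is PPP2R4 transcript level by microfluidic qRT-PCR after 48 h chemical treatment of human HepaRG liver cells. Concentrations spanned 100 uM downward in half-log steps; gain or loss of signal was fitted relative to DMSO.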

Measured: AC50

Hypoxia-inducible factor 1-alpha (Homo sapiens), sequence (Q16665 whole entry, looked up): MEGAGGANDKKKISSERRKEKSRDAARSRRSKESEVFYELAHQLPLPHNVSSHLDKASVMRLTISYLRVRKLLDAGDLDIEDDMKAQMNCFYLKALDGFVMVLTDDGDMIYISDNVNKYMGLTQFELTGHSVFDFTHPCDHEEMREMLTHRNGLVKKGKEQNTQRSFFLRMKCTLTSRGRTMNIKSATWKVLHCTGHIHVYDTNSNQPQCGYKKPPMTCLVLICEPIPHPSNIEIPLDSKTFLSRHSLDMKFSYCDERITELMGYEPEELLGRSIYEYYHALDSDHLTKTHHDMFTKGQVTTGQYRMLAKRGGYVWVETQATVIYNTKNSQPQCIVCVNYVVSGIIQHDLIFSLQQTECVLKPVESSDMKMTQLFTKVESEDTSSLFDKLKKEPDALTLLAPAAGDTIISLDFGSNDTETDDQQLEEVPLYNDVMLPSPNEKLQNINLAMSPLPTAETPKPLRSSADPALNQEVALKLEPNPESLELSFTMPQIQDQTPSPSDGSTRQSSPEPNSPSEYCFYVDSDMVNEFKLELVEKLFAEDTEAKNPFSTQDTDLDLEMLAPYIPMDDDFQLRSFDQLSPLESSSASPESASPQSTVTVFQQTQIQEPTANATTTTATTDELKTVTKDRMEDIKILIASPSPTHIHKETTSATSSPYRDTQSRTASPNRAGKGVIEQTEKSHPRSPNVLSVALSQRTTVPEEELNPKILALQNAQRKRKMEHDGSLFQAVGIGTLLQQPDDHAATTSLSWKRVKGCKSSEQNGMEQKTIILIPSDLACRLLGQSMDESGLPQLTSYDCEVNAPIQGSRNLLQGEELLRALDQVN
Nuclear factor NF-kappa-B p105 subunit (Homo sapiens), sequence (P19838 whole entry, looked up): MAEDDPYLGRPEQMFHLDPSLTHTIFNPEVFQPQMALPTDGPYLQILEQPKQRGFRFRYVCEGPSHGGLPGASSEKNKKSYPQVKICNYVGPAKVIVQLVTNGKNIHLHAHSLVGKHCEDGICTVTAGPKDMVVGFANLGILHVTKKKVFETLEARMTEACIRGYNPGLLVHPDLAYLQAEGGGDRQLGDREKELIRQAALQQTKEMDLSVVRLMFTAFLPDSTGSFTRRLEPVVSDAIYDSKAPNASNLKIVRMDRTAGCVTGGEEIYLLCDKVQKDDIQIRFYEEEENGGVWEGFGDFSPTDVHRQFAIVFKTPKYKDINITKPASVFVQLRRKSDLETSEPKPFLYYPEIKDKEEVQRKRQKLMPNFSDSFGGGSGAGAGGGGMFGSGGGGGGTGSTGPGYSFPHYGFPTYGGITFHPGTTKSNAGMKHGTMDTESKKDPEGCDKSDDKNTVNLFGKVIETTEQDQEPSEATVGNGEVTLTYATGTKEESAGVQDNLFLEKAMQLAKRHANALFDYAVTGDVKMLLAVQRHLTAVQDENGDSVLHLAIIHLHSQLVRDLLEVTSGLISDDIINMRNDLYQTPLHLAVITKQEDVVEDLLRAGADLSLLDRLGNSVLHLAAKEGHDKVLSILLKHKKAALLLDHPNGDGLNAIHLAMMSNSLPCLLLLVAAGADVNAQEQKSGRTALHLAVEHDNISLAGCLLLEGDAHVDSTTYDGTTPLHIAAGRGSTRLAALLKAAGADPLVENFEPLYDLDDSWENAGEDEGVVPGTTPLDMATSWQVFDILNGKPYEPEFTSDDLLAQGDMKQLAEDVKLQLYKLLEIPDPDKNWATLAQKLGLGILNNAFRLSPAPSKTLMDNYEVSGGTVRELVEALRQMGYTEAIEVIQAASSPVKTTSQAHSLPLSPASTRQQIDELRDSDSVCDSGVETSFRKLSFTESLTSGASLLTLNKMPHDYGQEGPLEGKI

O=[N+]([O-])c1c(Cl)c(Cl)c(Cl)c(Cl)c1Cl
active: [4] 50 µM | [7] 9.92 µM | [10] 38.6 µM | [17] 50 µM | [18] 69.8 µM
inactive: all other assays above

Oc1ccc(Cl)cc1Cc1ccccc1
active: [2] 76.8 µM | [3] 83.5 µM | [6] 75.2 µM and 88.5 µM | [8] 83.6 µM | [10] 50.5 µM | [13] 82.2 µM and 89.3 µM | [14] 82.4 µM | [18] 89 µM and 77.3 µM and 78.6 µM | [19] 15.7 µM
inactive: [1] | [2] | [3] | [4] | [5] | [6] | [7] | [8] | [9] | [10] | [11] | [13] | [14] | [15] | [16] | [17] | [19] | [20]
